# Assay outcomes (PubChem)
# Vaccinia mCherry = qHTS for Stage-Specific Inhibitors of Vaccinia Orthopoxvirus: mCherry Reporter Primary qHTS; Vaccinia virus mCherry reporter infection, fluorescence; Potency, µM (series often up to 36.5 µM), for inactives: at the highest dose activity change, negative = inhibition, actives largely listed as inhibitors; 310,000 compounds, 0.63% hits; AID 720579, 2013; calls by dose curve; tested in A549 cells; also: potency is read from the fitted curve at half-maximal effect; nearly all actives have a fitted effect of over 35% in size
# Giardia FBPA inh = qHTS Assay for Inhibitors of Fructose-1,6-bisphosphate Aldolase from Giardia Lamblia | Potency, µM (titrated, usually from 59.6 µM), without a hit: at the highest dose activity, negative = inhibition, most hits filed as inhibitors | AID 2451, 2010 | A8B2U2 | 290,000 compounds, 0.71% hits | purified Giardia FBPA; also: potency is read from the fitted curve at half-maximal effect; nearly all actives have a fitted effect of over 55% in size
# Target sequence (A8B2U2 whole entry, looked up): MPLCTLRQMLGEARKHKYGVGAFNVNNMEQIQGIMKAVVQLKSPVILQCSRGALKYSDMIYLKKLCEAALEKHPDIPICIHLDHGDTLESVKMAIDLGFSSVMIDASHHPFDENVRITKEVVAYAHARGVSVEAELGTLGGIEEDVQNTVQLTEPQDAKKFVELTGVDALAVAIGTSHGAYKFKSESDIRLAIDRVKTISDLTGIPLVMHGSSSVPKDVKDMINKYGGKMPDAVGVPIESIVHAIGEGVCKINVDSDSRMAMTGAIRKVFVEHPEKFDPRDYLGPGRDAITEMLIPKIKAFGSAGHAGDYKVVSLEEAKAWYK
#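 Giardia FBPA (40 nM reagent) was preincubated 10 min at RT with compound (up to 57.5 uM final), then substrate plus GAPDH/TPI/NAD/arsenate coupling system with diaphorase/resazurin was added; resorufin fluorescence (525/598 nm) was read after 20 min.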
# HCMV inh = qHTS Assay for inhibitors of the human cytomegalovirus (HCMV); HFF cells, HCMV-luciferase reporter, 72 h; stronger effect = lower value; 410,000 compounds, 4.5% hits; AID 1259415, 2018; activity change, negative = inhibition, % at 57.5 µM; in the data active = activity change below about -60%; inconclusive = no clear call, values can overlap the other calls; inactive = above about -39%
#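 Cell-based, HFFs, 1000 cells/well, 16 h 37C; cpds in DMSO + HCMV-luc, MOI 1 PFU/cell; 72 h 37C; OneGlo luminescence after 5 min RT; norm. to buffer vs Salinomycin 10uM.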
# VACV Venus inh = qHTS for Stage-Specific Inhibitors of Vaccinia Orthopoxvirus: Venus Reporter Primary qHTS; Vaccinia virus Venus reporter expression, fluorescence; Potency, µM (highest dose often 36.5 µM), without a hit: at the top dose activity change, negative = inhibition, actives largely listed as inhibitors; 330,000 compounds, 0.46% hits; AID 720580, 2013; calls by dose curve; tested in A549 cells; also: potency is read from the fitted curve at half-maximal effect; nearly all actives have a fitted effect of over 30% in size
# HCV inh = qHTS Assay for Inhibitors of Hepatitis C Virus (HCV). Huh7.5.1 HCVcc-Cre infection, luciferase reporter, 44 h. Potency, µM (series often up to 41.8 µM), without a hit: top-dose activity change, negative = inhibition, most hits filed as inhibitors. 340,000 compounds, 3.4% hits; also: potency is read from the fitted curve at half-maximal effect
#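 Reporter virus HCVcc-Cre (~0.5 moi) infects cells exposed to compound; seeding density 1,000 cells/well with 4 h settling beforehand. Luminescence, 15 sec read, taken 44 h post-infection following a 15 min RT substrate incubation.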
# FMDV antiviral = High Throughput Screening for Foot and Mouth Disease Virus Antivirals. 410,000 compounds, 1.2% hits. FMDV antiviral cell-based qHTS. Potency, µM (top dose mostly 57.9 µM), without a hit: at the highest dose activity change, negative = inhibition, hits mostly inhibitors; calls by dose curve; tested in HEK293T cells; also: read-out not given here; potency is read from the fitted curve at half-maximal effect; nearly all actives have a fitted effect of over 45% in size
# Active calls of the source: *; i = inactive; ? = inconclusive; . = no result shown; [ ] = remark or other dose. Sampled rows, rich in hits. Any-hit rate of the full collection: about 7.5%. Unless noted, calls follow the shape of the dose curve; as a rule, active = well fitted curve in the direction sought with a large enough effect; inconclusive = small, poorly fitted or top-dose-only effect, or another doubt; inactive = no such curve, though single readings can be large; an effect the other way counts as inactive or inconclusive. % is scaled to controls: 0 for no effect and ±100 for the full control effect.
SMILES,Vaccinia mCherry,Giardia FBPA inh,HCMV inh,VACV Venus inh,HCV inh,FMDV antiviral
CSc1ccc(C(=O)C2CCCN(C(=O)c3nn(C)c(=O)c4ccccc34)C2)cc1 (stereo not given),i,0.3%,-25.1,-17.8%,12.6µM*,?
O=C(c1ccccc1Nc1ccc(SC(F)F)cc1)N1CCCCCC1,.,0.9%,-101.2*,.,?,-22.1%
COc1cccc(NC(=O)N(C)C[C@H]2OCc3cn(nn3)CCCC(=O)N([C@H](C)CO)C[C@@H]2C)c1,.,.,-4.5,.,.,.
Cc1cc(=O)n(CC(=O)Nc2ccc([N+](=O)[O-])cc2)c(-n2nc(C)cc2C)n1,-15.5%,.,0.0,-6.0%,.,-14.3%
COc1cccc(CN(C)C(=O)c2ccc(NS(=O)(=O)c3ccc4[nH]c(=O)[nH]c4c3)cc2)c1OC,-4.4%,-7.5%,2.8,-11.1%,.,-9.1%
CC(C)c1nc2ccc(C(=O)NCCCN3CCN(c4cccc(Cl)c4)CC3)cc2o1,-0.9%[7.34 µM],.,?,-4.3%[7.34 µM],.,0.0%
O=C1/C(=C/c2ccc(O)c([N+](=O)[O-])c2)SC(=S)N1Cc1ccccc1,-3.5%,7.2%,-60.9*,1.0%,7.8%,?
COC(=O)C(N)Cc1ccc(O)cc1 (stereo not given),.,-6.9%,2.7,.,14.8%,-13.7%
CCCCn1nnc(NC(=S)NC(=O)c2cccs2)n1,?,?,104.8,2.24µM*,-8.5%,40.5%
COc1ccc(-c2cc([C@H]3[C@@H]4C=CCC[C@@]4(C)C(=O)N3Cc3ccccc3)ccc2F)cc1OC,-0.1%,-4.3%,20.9,?,10µM*,?
COc1ccc(CCn2c(C3CCCCC3)nc3c(c(=O)c4ccccc4n3C)c2=O)cc1,.,-1.0%,-13.8,.,3.55µM*,?
O/N=C/c1cn(-c2ccccc2)nc1-c1ccc2c(c1)OCCO2,?,2.7%,-10.8,?,-15.2%,20.1%
CC(=O)NC(=S)Nc1ccc(NC(=S)NC(=O)/C=C/c2ccco2)cc1,i,-9.1%,-79.3*,-6.9%,-14.9%,28.4%
COc1cc(CN(C)c2ncnc3sccc23)ccc1OC(F)F,-25.2%,.,?,-18.3%,?,?
COc1ccc(S(=O)(=O)N2CCOC23CCN(S(=O)(=O)c2cc(F)ccc2F)CC3)cc1,-19.8%,.,?,-7.1%,4.5%,-3.0%
CC[C@H](Oc1ccc(Cl)cc1)C(=O)OC1C[C@H]2CC[C@@H](C1)N2C (stereo not given in full),.,-9.7%,.,.,.,-17.4%
CCN(CC)C(=O)c1ccc(/C=C/c2c[nH]c3ccccc23)[n+](C)c1,-12.1%,-28.2%,89.2,36.8%,29.3%,-21.5%
O=C(NN=Cc1c(O)ccc2ccccc12)c1ccncc1,2.51µM*,.,-100.0*,?,?,3.3%
COc1cccc(NC(=O)COC(=O)c2c3c(nc4ccccc24)CCC(C)C3)c1 (stereo not given),.,.,-25.2,.,2µM*,31.6µM*
CC1CCC2(CC1)NC(=O)N(CC(=O)Nc1cccc(S(=O)(=O)N(C)c3ccccc3)c1)C2=O (stereo not given),-5.3%,.,-15.2,?,.,-7.4%
COc1ccc(NC(=O)c2oc3ccc(S(=O)(=O)N(C)C4CCCCC4)cc3c2C)cc1,?,.,-72.3*,?,.,?
O=S(=O)(NCCc1ccccc1)c1ccccc1Br,.,-21.6%,.,.,.,.
C=C1N(S(=O)(=O)C(F)(F)F)CCC12CN(S(=O)(=O)c1ccc(C)cc1)c1ccccc12 (stereo not given),.,.,-70.4*,.,.,.
Cc1ccccc1OCCC(=O)Nc1ccc(N2CCOCC2)cc1N1CCOCC1,-19.9%,.,-19.2,-14.2%,?,-16.3%
C#CCn1c(=NC(=O)c2ccc(Cl)s2)sc2cccc(OC)c21,-19.1%,1.2%,4.8,-21.6%,-4.4%,14.0%
SMILES,Vaccinia mCherry,Giardia FBPA inh,HCMV inh,VACV Venus inh,HCV inh,FMDV antiviral
CCNC(=O)c1cc(NC(=O)COC)cc2nc(-c3ccncc3)n(C)c12,-13.3%,.,.,-9.1%,.,-13.8%
CCN(CC)c1ccc(/C=C/[N+](=O)[O-])cc1,-25.2%,-13.5%,-114.0*,7.1%,11.6%,?
Cc1cc(C)cc(NC(=O)CSc2ccc(-c3ccccn3)nn2)c1,?,.,-1.2,?,12.6µM*,-16.2%
CC(=O)c1cccc(Nc2nc(-c3sc(N)nc3C)cs2)c1,-10.7%,?,19.7,-9.7%,?,?
Cn1c(=O)oc2cc(S(=O)(=O)N3CCC(C(=O)N4CCN(c5ccc(F)cc5)CC4)CC3)ccc21,.,-16.8%,-61.2*,.,14.1%,-28.4%
Cc1cccc(-n2c(-c3csc4ccccc34)n[nH]c2=S)c1,i,-0.1%,-69.8*,-8.0%,-12.1%,-21.8%
N/C(=N\OC(=O)c1cccc(Br)c1)c1ccccc1,.,0.5%,264.1,.,11.2µM*,16.3%
Cc1ccc(-n2c(C)cc(C(=O)CN3CCOCC3)c2C)cc1C,.,-0.5%,0.0,.,-18.1%,15.7%
COc1ccccc1C(=O)Nc1nc2n(n1)C(c1ccc(F)cc1)C=C(c1ccc(Cl)cc1)N2 (stereo not given),-19.1%,.,-22.4,-22.7%,.,-17.3%
COc1ccc(OC)c(N/C(N)=N/c2nc(C)cc(C)n2)c1,.,?,53.2,.,?,-21.6%
COc1ccc(-c2nc(CCNC(=O)c3ccco3)cs2)cc1OC,13.1%,-4.6%,-101.1*,-3.6%,?,-1.1%
COc1ccc(-n2cc([N+](=O)[O-])c(=O)c3ccc(Cl)cc32)cc1,4.4%[7.34 µM],.,-11.8,3.0%[7.34 µM],5.6%,-12.4%
Cc1ccc(CSc2nnc(-c3ccncc3)n2N)cc1,-5.4%,2.1%,?,-9.2%,15.0%,-6.6%
Cc1nc(C)c(-c2csc(Nc3ccc(S(N)(=O)=O)cc3)n2)s1,-23.4%,1.1%,-18.2,-27.5%,11.2µM*,-19.0%
COc1ccc(-n2ncc3c(N4CCCCC4)ncnc32)cc1,-18.9%,-4.0%,.,-23.1%,?,10µM*
CN1CCN(CCC(=O)N2c3ccccc3Sc3ccc(Cl)cc32)CC1,.,1.5%,-34.4,.,?,-15.7%
Cc1ccc(C(=O)Nc2ccc(CC(=O)O)cc2)o1,.,2.0%,-29.0,.,12.3%,-11.2%
COc1ccccc1-c1ccc(Nc2cccc(C(C)=O)c2)nn1,.,-10.7%,56.9,.,7.94µM*,9.4%
O=C(c1ccc2[nH]ccc2c1)N1CCOc2ccc(CN3CCN(c4ccccn4)CC3)cc2C1,?,.,.,-25.9%,.,25.1µM*
COc1ccc(N2CCN(c3ncnc4c3cnn4C)CC2)cc1,-13.0%,.,-61.0*,-11.9%,.,?
Cc1cc(C)n(-c2ccc(C(=O)Nc3cccc(S(=O)(=O)N4CCCC4)c3)cc2)n1,i,-3.5%,-72.3*,-10.4%,?,-22.7%
C/C(Cn1cnc([N+](=O)[O-])n1)=N\NC(=O)c1cccc(F)c1,.,-15.6%,19.4,.,11.2µM*,39.2%
Cc1cc(C)c(S(=O)(=O)Nc2cc(SCC(=O)O)c(O)c3ccccc23)cc1C,-1.3%,3.97µM*,.,-1.4%,?,-3.7%
COC(=O)c1cc(Cl)nc2ccccc12,i,1.2%,-24.3,-14.1%,-1.6%,-6.7%
CC(C)CC1C(=O)N(Cc2cn(Cc3ccco3)nn2)CCS(=O)(=O)N1Cc1ccc(-c2cccc(N(C)C)c2)cc1 (stereo not given),-14.2%,.,-100.8*,-25.9%,.,0.0%
